In the supplement of paper PMC11732987, “Enantioselective OTUD7B fragment discovery through chemoproteomics screening and high-throughput optimisation” (Communications Chemistry, 2025):

What was measured:
Assay in all cases: log2 ratio of Biotin-Ahx-Ub-VS probe labelling (fragment/DMSO); higher = less target engagement (more negative = stronger competition), active = hit call of the paper (q ≤ 0.05, log2 ratio ≤ -1)
Conditions in all cases: compound concentration: 200 uM; treatment time: 3 h
[1] = target: T1, USP42 (UniProt Q9H9J4)
T1 sequence (whole entry): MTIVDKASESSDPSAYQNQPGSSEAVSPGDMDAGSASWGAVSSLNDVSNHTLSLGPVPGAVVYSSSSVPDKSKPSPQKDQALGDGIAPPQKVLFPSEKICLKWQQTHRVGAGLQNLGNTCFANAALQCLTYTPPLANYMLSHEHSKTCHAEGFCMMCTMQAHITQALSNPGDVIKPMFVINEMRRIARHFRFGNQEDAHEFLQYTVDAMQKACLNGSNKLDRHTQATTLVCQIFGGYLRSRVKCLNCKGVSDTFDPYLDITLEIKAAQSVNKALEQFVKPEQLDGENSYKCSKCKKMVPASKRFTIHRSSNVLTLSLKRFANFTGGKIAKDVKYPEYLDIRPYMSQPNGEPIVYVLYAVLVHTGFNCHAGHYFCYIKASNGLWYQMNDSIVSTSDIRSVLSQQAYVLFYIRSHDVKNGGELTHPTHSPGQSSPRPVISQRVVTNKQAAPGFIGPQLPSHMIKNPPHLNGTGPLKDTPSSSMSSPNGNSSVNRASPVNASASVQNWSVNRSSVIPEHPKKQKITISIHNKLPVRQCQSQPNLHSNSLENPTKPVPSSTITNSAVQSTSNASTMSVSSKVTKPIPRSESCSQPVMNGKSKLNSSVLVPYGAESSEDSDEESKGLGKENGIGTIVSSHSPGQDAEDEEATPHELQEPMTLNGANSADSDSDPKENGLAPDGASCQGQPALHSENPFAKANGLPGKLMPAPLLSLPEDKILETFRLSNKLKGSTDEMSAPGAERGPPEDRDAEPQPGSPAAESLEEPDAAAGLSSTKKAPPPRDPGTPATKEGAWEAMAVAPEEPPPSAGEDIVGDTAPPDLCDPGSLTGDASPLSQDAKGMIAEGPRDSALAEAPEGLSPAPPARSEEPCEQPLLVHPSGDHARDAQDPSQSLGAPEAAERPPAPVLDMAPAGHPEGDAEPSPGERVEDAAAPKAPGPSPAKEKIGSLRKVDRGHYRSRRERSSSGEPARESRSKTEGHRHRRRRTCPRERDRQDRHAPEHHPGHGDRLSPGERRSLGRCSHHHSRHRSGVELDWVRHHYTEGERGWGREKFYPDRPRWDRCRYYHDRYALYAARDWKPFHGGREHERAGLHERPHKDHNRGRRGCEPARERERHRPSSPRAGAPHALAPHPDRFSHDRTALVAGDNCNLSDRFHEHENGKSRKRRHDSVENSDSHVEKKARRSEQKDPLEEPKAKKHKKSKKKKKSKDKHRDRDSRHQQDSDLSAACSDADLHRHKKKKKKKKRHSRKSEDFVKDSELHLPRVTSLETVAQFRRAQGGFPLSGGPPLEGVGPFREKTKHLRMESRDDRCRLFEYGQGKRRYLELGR
Summary of the method: (§1)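 Using Biotin-Ahx-Ub-VS at 0.5 µM final for 1 h, DUBs were labelled in HEK293T lysate (495 µg per sample) that had first been treated in triplicate with fragment at 200 µM or vehicle for 3 h. NeutrAvidin enrichment, LysC and trypsin digestion and diaPASEF LC-MS/MS followed. Spectronaut label-free quantities were global-median-normalised. Values are average log2 fragment/vehicle ratios by unpaired t-test, using proteins with ≥2 unique peptides.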

[2] = target: USP46 (UniProt P62068)
Sequence of USP46 (P62068 whole entry): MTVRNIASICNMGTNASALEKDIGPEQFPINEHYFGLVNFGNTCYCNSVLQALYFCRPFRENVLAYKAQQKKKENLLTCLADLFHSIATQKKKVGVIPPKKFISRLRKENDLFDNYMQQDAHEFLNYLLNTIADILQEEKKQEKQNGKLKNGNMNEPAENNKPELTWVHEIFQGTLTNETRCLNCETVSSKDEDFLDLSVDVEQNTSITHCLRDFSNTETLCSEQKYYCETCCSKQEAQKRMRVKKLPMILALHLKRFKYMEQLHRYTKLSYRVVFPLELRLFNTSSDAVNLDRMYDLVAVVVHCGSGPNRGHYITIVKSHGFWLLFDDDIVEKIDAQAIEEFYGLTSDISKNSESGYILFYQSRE
Summary of the method: as §1

[3] = target: T2, USP47 (UniProt Q96K76)
T2 sequence (whole entry): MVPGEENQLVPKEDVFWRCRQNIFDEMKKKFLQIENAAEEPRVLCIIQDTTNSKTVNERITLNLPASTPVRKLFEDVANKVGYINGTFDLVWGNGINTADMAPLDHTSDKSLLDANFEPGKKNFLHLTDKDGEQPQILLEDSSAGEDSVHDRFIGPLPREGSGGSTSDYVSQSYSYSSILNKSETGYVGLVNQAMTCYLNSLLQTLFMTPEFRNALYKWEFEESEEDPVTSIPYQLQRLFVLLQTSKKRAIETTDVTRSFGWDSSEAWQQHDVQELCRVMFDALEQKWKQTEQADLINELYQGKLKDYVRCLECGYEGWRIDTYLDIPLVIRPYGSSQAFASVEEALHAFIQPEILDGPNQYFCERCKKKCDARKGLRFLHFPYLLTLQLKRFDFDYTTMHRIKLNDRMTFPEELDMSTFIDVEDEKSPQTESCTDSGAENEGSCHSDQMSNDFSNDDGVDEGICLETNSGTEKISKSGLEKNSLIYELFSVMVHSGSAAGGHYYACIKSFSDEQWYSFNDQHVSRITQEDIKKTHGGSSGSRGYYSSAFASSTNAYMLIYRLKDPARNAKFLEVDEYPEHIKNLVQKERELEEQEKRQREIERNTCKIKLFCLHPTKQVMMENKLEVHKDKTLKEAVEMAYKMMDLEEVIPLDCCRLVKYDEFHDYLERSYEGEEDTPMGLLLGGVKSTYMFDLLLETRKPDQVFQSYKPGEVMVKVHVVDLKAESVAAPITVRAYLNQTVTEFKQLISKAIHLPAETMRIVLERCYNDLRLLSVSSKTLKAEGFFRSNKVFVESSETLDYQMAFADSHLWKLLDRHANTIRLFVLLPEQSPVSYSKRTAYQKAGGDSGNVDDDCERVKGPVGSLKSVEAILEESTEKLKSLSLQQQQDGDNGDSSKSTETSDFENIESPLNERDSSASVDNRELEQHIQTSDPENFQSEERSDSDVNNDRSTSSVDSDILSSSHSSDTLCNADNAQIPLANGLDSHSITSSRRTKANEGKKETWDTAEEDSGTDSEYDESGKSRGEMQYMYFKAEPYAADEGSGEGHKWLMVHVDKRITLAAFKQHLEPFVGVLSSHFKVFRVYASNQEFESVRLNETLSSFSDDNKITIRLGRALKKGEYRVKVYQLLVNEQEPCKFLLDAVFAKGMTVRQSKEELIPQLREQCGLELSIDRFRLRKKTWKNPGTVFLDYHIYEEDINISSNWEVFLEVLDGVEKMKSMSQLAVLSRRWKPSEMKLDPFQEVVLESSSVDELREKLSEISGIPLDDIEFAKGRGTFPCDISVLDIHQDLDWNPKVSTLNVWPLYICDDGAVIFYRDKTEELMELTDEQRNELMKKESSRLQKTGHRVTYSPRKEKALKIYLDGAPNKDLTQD
Summary of the method: as §1

[4] = target: T3, USP48 (UniProt Q86UV5)
T3 sequence (whole entry): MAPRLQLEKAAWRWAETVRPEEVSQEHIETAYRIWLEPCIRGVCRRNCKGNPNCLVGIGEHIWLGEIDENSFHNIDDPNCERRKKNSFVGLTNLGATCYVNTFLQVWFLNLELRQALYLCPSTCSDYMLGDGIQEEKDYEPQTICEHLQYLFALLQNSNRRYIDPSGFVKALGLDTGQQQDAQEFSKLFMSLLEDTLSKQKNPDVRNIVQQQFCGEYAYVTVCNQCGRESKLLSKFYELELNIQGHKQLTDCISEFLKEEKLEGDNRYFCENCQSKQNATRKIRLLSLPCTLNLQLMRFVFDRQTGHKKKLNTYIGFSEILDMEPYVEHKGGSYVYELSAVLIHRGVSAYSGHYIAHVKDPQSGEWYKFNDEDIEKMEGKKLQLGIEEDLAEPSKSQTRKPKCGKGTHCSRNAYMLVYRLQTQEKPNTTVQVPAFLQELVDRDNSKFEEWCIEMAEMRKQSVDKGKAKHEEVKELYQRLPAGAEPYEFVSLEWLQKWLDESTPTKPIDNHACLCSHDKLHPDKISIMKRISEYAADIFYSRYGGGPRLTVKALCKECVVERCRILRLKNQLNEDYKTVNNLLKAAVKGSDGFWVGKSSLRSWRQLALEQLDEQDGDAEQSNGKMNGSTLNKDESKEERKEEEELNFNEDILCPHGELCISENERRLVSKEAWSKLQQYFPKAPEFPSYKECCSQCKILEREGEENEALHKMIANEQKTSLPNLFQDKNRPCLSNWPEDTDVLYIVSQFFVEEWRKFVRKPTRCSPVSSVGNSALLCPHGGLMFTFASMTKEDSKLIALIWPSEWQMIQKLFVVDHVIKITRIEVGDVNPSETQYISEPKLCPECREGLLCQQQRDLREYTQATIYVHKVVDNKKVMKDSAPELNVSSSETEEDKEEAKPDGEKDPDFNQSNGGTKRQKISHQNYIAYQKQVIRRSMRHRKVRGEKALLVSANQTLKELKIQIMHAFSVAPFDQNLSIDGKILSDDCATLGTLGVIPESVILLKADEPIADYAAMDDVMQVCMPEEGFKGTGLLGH
Summary of the method: as §1

[5] = target: T4, USP5 (UniProt P45974)
T4 sequence (whole entry): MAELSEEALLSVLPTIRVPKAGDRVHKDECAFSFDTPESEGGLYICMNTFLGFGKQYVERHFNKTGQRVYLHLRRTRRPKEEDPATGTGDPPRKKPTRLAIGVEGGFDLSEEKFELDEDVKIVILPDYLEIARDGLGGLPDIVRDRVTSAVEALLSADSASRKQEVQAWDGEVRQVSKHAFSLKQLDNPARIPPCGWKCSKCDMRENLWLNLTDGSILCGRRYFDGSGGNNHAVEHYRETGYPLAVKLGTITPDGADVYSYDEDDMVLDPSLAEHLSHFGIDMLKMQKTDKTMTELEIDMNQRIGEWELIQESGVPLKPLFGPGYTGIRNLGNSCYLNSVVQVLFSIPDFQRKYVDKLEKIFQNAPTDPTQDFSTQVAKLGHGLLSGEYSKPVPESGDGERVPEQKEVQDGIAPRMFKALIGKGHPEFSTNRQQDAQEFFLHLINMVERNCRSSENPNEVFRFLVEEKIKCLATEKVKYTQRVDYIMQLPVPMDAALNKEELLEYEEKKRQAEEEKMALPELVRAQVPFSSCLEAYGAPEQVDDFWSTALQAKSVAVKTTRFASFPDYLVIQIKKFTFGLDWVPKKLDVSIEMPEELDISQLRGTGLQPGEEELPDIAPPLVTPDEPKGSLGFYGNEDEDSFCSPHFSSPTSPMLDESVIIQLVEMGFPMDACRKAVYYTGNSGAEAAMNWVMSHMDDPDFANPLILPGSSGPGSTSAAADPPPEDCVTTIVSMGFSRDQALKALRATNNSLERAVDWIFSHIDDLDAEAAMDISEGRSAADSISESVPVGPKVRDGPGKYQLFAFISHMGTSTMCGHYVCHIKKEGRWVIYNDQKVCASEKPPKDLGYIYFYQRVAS
Summary of the method: as §1

[6] = target: USP54 (UniProt Q70EL1)
Sequence of USP54 (Q70EL1 whole entry): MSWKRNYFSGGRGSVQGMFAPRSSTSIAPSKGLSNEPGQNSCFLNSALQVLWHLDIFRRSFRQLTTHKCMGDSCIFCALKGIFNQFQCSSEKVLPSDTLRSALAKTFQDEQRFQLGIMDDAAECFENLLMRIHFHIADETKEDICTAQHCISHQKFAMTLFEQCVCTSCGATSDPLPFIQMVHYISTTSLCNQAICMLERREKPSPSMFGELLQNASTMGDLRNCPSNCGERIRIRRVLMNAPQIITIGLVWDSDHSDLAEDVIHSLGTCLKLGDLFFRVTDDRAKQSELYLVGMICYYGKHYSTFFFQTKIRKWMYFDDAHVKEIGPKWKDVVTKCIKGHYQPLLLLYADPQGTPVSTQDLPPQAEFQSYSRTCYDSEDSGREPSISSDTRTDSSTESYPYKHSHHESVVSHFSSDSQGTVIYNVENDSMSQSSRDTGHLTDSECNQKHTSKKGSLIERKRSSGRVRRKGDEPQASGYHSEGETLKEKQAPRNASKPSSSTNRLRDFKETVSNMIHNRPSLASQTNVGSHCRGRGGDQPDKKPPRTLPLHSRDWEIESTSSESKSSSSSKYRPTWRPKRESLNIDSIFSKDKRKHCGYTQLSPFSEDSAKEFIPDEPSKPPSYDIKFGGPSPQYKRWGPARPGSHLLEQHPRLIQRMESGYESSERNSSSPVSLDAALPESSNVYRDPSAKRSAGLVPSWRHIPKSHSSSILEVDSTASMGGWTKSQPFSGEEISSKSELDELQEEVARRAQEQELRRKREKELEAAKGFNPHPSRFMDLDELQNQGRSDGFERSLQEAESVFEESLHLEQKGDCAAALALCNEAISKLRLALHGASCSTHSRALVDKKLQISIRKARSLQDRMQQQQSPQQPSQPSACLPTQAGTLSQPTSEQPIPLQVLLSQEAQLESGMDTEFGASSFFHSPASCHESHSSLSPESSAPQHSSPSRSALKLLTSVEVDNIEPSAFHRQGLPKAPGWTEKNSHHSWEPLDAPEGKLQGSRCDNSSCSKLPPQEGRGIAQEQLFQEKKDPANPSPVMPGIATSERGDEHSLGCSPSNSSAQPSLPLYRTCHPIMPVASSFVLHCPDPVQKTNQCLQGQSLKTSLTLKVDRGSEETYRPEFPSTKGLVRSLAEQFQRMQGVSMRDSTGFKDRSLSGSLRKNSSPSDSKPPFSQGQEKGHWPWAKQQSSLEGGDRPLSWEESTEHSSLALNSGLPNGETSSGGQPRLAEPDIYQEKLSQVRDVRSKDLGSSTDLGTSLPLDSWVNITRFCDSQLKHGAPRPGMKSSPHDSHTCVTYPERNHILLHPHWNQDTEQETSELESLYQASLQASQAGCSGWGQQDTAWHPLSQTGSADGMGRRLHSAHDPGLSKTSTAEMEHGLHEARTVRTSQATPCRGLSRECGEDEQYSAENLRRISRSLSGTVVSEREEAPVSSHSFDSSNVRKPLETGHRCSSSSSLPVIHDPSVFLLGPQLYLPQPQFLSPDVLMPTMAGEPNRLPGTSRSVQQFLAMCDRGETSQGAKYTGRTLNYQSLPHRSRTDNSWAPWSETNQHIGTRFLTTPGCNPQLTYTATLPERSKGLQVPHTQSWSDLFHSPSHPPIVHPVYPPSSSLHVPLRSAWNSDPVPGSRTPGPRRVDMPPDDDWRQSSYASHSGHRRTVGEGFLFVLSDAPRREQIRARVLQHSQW
Summary of the method: as §1

[7] = target: USP7 (UniProt Q93009)
Sequence of USP7 (Q93009 whole entry, looked up): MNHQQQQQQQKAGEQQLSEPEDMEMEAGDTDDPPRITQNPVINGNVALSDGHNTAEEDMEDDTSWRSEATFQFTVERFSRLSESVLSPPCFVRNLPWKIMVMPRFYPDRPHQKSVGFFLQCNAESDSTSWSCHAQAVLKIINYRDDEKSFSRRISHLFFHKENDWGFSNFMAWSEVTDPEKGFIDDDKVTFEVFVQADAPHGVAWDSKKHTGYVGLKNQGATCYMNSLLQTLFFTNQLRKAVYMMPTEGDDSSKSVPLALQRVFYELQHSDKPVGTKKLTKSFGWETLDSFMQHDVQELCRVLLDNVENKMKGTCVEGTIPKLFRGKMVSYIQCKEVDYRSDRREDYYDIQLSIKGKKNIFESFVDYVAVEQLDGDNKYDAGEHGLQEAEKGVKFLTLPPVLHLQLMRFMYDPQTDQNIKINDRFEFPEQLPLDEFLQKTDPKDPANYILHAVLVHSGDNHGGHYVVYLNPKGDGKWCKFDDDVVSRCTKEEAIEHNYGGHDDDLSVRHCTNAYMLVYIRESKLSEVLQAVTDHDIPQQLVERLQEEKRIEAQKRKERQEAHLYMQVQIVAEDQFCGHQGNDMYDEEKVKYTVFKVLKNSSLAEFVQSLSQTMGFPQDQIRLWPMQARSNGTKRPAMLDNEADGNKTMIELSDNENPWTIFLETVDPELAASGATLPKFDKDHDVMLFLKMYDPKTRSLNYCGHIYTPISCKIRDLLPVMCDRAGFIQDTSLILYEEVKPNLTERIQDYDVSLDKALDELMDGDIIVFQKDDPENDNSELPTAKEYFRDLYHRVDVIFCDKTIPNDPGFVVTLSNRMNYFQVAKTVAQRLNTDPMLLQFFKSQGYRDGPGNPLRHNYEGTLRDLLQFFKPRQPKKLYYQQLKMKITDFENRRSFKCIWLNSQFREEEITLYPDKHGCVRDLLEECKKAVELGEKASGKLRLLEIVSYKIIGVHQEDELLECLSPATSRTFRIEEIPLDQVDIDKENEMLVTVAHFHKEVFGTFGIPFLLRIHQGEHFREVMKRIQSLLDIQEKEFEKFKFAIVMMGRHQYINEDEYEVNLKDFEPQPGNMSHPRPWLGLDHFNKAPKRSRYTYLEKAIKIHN
Summary of the method: as §1

[8] = target: T5, USP8 (UniProt P40818)
T5 sequence (whole entry): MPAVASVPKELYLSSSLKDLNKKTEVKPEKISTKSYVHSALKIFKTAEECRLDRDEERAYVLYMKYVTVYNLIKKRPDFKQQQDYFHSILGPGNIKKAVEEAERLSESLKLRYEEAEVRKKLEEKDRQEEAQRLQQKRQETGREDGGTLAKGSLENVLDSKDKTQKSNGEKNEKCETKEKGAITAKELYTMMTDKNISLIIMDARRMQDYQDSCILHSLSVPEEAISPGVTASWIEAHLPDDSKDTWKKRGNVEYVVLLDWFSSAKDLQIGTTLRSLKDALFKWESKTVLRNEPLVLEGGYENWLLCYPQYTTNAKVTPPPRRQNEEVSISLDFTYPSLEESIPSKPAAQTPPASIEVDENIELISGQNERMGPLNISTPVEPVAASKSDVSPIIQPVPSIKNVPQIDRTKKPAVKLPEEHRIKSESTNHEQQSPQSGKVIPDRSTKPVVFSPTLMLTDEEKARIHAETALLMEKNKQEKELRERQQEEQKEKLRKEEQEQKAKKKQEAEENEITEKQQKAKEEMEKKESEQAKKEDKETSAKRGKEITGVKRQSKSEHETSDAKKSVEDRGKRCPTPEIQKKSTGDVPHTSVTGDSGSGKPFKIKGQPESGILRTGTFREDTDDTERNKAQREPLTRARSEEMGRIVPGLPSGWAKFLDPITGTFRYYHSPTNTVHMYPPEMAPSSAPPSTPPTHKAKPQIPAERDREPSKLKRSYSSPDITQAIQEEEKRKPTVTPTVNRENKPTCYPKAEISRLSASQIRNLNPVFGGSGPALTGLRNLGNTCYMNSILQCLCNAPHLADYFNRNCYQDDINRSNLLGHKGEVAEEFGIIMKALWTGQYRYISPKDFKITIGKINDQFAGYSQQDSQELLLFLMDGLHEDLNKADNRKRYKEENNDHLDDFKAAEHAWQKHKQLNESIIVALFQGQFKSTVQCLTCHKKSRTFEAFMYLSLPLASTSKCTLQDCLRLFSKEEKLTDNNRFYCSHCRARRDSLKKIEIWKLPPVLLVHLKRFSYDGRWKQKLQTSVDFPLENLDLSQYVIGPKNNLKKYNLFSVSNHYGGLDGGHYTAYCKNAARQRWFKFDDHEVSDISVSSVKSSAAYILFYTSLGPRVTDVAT
Summary of the method: as §1

Measured: log2 ratio of Biotin-Ahx-Ub-VS probe labelling

O=C(CCl)N1CCCCC12CCOCC2
inactive: [1] -0.368 | [2] -0.278 | [3] -0.146 | [4] -0.525 | [5] -0.258 | [6] 0.442 | [7] -0.511 | [8] -0.237
